The list is not random: actives were taken first. Their share in the collection is about 2.9%.
Nrf2 inh: Nrf2 qHTS screen for inhibitors; A549 ARE-Fluc reporter, luciferase luminescence, 18-24 h; Potency, µM (titrated, usually from 46 µM), for the others: top-dose activity change, negative = inhibition, most hits filed as inhibitors; 360,000 compounds, 2.1% hits; AID 504444, 2011; also: % is scaled to controls: 0 for no effect and ±100 for the full control effect; nearly all actives have a fitted effect of over 60% in size
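A549 ARE_Fluc cells (5000/well, 5% FBS OPTI-MEM) pre-incubated 2 h, then treated with compounds 18-24 h at 37C/5% CO2 in concentration-response. CellTiter-Fluor viability read first; BugLite luciferase luminescence after 15 min at room temperature gives Nrf2 activity.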
Nrf2 activator: qHTS of Nrf2 Activators | 410,000 compounds, 0.31% hits | AREc32 ARE-luciferase reporter (MCF7-derived line), luminescence, 24 h | AID 624171, 2012 | Potency, µM (top dose mostly 46.1 µM), inactives show top-dose activation, most hits filed as activators; also: % of control where 0% means no effect; nearly all actives have a fitted effect of over 65% in size
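AREc32_Fluc, 1000 cells/well, OPTI-MEM + 5% FBS, o/n 37 deg C 5% CO2; 23 nL cpd by pin tool, 24 hr; Steady-Glo 30 min RT, luminescence.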
ATXN2 expr inh: Primary qHTS for Inhibitors of ATXN expression; 360,000 compounds, 0.72% hits; HEK-293 ATXN2-luciferase reporter, luminescence, 24 h; AID 1745845, 2022; Potency, µM (titrated, usually from 57 µM), for inactives: at the top dose activity change, negative = inhibition, hits mostly inhibitors; also: % is scaled to controls: 0 for no effect and ±100 for the full control effect; nearly all actives have a fitted effect of over 55% in size
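ATXN2-luciferase reporter cells (luciferase flanked by upstream and downstream ATXN2 gene portions) were treated 24 h at 37 °C with compounds at up to 57 uM. SteadyGlo luminescence gave expression; GF-AFC fluorescence gave viability.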
ATXN viability: Viability Counterscreen for Primary qHTS for Inhibitors of ATXN expression; 400,000 compounds, 0.49% hits; AID 651635, 2014; Potency, µM (doses to about 56.7 µM), most hits filed as cytotoxic; S2 cells (HEK-293 line with an ATXN2-luciferase reporter) viability, CellTiter-Fluor protease fluorescence, 24 h; also: nearly all actives have a fitted effect of over 40% in size
A549 tox: Nrf2 qHTS screen for inhibitors: counterscreen for cytotoxicity. A549 ARE-Fluc cells, CellTiter-Fluor viability, 18-24 h. Potency, µM (series often up to 46 µM), for inactives: at the highest dose activity change, negative = cytotoxicity, usual class: inhibitors. 390,000 compounds, 0.16% hits; also: % is scaled to controls: 0 for no effect and ±100 for the full control effect
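Cytotoxicity counterscreen: CellTiter-Fluor fluorescence was measured in A549 ARE_Fluc cells after 18-24 h of compound exposure in a concentration series. The subsequent BugLite luminescent read reports ARE-luciferase activity.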
* hit, by the source's call; i = inactive; u = inconclusive; x = no result shown; ! = a repeat was not active. Calls follow the shape of the dose curve; as a rule, active = well fitted curve in the direction sought with a large enough effect; inconclusive = small, poorly fitted or top-dose-only effect, or another doubt; inactive = no such curve, though single readings can be large; an effect the other way counts as inactive or inconclusive. Potency is read from the fitted curve at half-maximal effect.

SMILES | Nrf2 inh | Nrf2 activator | ATXN2 expr inh | ATXN viability | A549 tox
COc1ccc(C(=O)Nc2cccc(-c3ccc4nncn4n3)c2)cc1OC | -16% | 3% | 7% | i | -3%
CCCCC1(O)CC(C(F)(F)F)=NN1C(=O)COc1ccccc1 (configuration not stated) | 16µM* | 0% | -9% | i | u
O=C(CCS(=O)(=O)c1cccs1)Nc1ccc(C(=O)Nc2cccc(Cl)c2)cc1 | u | 6% | u | u | -10%
CC(=O)N1c2ccc(S(=O)(=O)NCCC(=O)Nc3ccc(Cl)cc3)cc2CC1C (configuration not stated) | x | 2% | x | x | x
CCc1nc(N)nc(N)c1-c1ccc(Cl)c(N=[N+]=[N-])c1 | u | 3% | -21% | i | -6%
CCc1noc(C)c1C(=O)N1CCOc2ccc(CN3CCCC(C(=O)c4cccnc4)C3)cc2C1 (configuration not stated) | x | x | x | i | x
CC1(c2ccccc2)O[C@@H]2C[C@H]3[C@@H]4CCC5=CC(=O)C=C[C@]5(C)[C@@]4(F)[C@@H](O)C[C@]3(C)[C@]2(C(=O)CO)O1 (some centres not stated) | 0.026µM* | 3% | 0% | i | -5%
O=C(Nc1ccccc1Cc1ccccc1)c1ccccc1NS(=O)(=O)c1ccc(Cl)s1 | 18µM* | 4% | u | i | u
CCN1C(=O)/C(=C2/C=Cc3cc(C)ccc3N2CC)N(C)C1=S | u | 0% | -12% | u | 23µM*
COc1cc(NC(=O)COc2cccc3c2OC(C)(C)C3)cc(OC)c1OC | 10µM* | 0% | u | i | -13%
COc1ccc(O)c(CN2CCC3(CCC(CNC(=O)c4ccco4)O3)CC2)c1 (configuration not stated) | x | x | x | i | x
CCOC(=O)c1c(-c2cccs2)csc1NC(=O)CN(CC)CC | 18µM* | 0% | x | x | u
Cc1ccc(C(=O)C(=O)O)cc1C | x | x | 2% | i | x
CCC(NC(=O)Nc1nnc(C(F)(F)F)s1)(C(F)(F)F)C(F)(F)F | 3.7µM* | 0% | 8.9µM* | x | 7.3µM*
Clc1ccc2c(NCCNC3CCCCC3)ccnc2c1 | 2% | 16% | 2.2µM* | x | u
CC1=NN(c2nc3ccccc3[nH]2)C(=O)/C1=C/N(C)C | 18µM* | 0% | u | i | -3%
C/C(=N\NC(=O)CCCNc1ccc(C)cc1)c1ccccn1 | u | 0% | 28µM* | i | -1%
O=C(CCS(=O)(=O)c1ccc(F)cc1)Nc1nc(-c2ccccn2)cs1 | 5% | u | x | u | -3%
CCCC(=O)NC(=S)Nc1ccc(S(=O)(=O)Nc2ccc(OCC)cc2)cc1 | 7.3µM* | 3% | -7% | i | 18µM*
Cc1ccc(NS(=O)(=O)c2cc(C(=O)NCCSc3ccc(C)cc3)ccc2C)cc1 | 23µM* | 0% | u | u | -22%
CCN1C(=O)c2ccccc2S(=O)c2ccc(C(=O)N3CCN(c4cccc(C)c4)C(C)C3)cc21 (configuration not stated) | 16µM* | 1% | -18% | i | -29%
COc1cccc(-c2cc(C(F)(F)F)n3ncc(C(=O)OC(C)C)c3n2)c1 | -1% | 0% | 0% | i | 1%
O=C(O)c1ccc(N=NNc2cccc([N+](=O)[O-])c2)cc1 | u | 11% | 35% | i | 1%
CCOc1ccc(-n2c(=O)c3c(C)c(C)sc3n(Cc3ccccc3C)c2=O)cc1 | 3% | 0% | 1% | i | 0%
CCOc1ccccc1NC(=O)CSc1nncc2ccccc12 | 23µM* | 29% | -4% | i | -13%
SMILES | Nrf2 inh | Nrf2 activator | ATXN2 expr inh | ATXN viability | A549 tox
Cc1ccc(C(=O)CSc2nnc(CNc3ccc(C)cc3C)n2Cc2ccco2)cc1 | 23µM* | 0% | -15% | u | u
O=C(CSc1nc2ccsc2c(=O)n1Cc1ccccc1F)NCc1ccccc1Cl | x | 1% | x | x | -17%
Cc1ccc(Cl)cc1N1CCN(C(=O)C(C)n2ncn3cccc3c2=O)CC1 (configuration not stated) | 18µM*! | 0% | u | i | u
O=C(NNC(=S)NC(=O)c1ccc(Br)cc1)c1ccc([N+](=O)[O-])cc1 | 21µM* | 3% | x | i | -2%
CC(C)Cn1c([N+](=O)[O-])nc2c1c(=O)[nH]c(=O)n2C | -15% | u | u | x | u
COc1ccc(/C=N/NC(=O)c2ccc(N(C)S(=O)(=O)c3ccccc3)cc2)c(OC)c1 | 3% | 0% | x | i | 13%
COc1ccc(CC(=O)Nc2nc(C(C)(C)C)cs2)cc1 | 13µM* | 2% | -9% | i | u
CCc1noc(-c2ccc(NCc3ccccc3)c([N+](=O)[O-])c2)n1 | 8% | 0% | 29% | i | -2%
Oc1ccc2ccccc2c1-c1sc(Nc2ccccc2)n[n+]1-c1ccc(F)cc1 | -12% | 0% | -11% | i | -10%
O=C(CNc1cccc(S(=O)(=O)N2CCCCC2)c1)Nc1ccc(C(F)(F)F)cc1 | x | 4% | x | u | x
N#C/C(=C\c1cccc([N+](=O)[O-])c1)C(=O)NCc1cccnc1 | 1% | 7% | -6% | u | -8%
CN[C@@H](C)C(=O)N[C@H]1CCCC[C@H]2CC[C@@H](C(=O)N[C@@H](c3ccccc3)c3cn(CCCCc4ccc(CCCCn5cc([C@@H](NC(=O)[C@@H]6CC[C@@H]7CCCC[C@H](NC(=O)[C@H](C)NC)C(=O)N76)c6ccccc6)nn5)cc4)nn3)N2C1=O | x | x | -3% | x | x
CCNC(=S)N1CCN(c2ccc([N+](=O)[O-])cc2)CC1 | u | 0% | -15% | i | u
CNc1ccc(Br)cc(C(=O)/C=C/c2cc(OC)ccc2OC)c1=O | u | 14µM* | u | x | u
CC(=O)Nc1cc(C(=O)OCC(=O)c2ccc(Cl)cc2Cl)ccc1C | u | 0% | 1% | i | -11%
Cc1cc(CNC(=O)c2cnn(-c3nccc(-c4ccc5c(c4)OCO5)n3)c2C2CC2)on1 | x | x | x | i | x
Cc1cccnc1-c1cccc2c1OC(CNC(=O)C(=O)c1ccccc1)C2 (configuration not stated) | x | x | x | i | x
COc1cc(-c2ccc3ncnc(N(C)Cc4csc(C)n4)c3c2)cc(OC)c1OC | -23% | x | x | x | 1%

High-throughput results as filed in PubChem BioAssay.
